Key:
[1] = molecular target: Homeodomain-interacting protein kinase 3 (Homo sapiens) (UniProt Q9H422); conditions: at 10 µM
[2] = molecular target: T1, Serine/threonine-protein kinase haspin (Homo sapiens) (UniProt Q8TF76); conditions: at 1 µM
T1 sequence (whole entry): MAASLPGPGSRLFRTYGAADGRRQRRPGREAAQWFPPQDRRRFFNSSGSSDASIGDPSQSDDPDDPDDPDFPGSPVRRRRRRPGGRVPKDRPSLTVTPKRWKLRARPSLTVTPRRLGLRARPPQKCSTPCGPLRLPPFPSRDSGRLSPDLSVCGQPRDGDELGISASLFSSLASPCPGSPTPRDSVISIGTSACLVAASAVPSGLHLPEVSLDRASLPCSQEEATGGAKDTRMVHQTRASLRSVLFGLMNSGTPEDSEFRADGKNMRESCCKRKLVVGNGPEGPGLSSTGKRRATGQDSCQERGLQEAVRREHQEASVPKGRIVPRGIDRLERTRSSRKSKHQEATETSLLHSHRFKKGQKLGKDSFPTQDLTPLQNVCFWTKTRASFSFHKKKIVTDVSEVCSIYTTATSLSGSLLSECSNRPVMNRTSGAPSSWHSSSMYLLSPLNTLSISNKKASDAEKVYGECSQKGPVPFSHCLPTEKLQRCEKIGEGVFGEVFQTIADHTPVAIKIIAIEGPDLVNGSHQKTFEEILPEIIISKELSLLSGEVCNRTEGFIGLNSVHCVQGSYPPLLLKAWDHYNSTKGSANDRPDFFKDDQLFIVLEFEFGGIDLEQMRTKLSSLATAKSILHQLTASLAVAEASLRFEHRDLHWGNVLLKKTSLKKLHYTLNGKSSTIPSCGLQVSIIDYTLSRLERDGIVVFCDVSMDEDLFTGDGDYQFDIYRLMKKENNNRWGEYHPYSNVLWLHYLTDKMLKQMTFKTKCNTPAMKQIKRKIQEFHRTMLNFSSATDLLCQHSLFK

[3] = molecular target: T1, Serine/threonine-protein kinase haspin (Homo sapiens); conditions: at 10 µM
[4] = molecular target: Tyrosine-protein kinase HCK (Homo sapiens) (UniProt P08631); conditions: at 1 µM
Sequence of Tyrosine-protein kinase HCK (Homo sapiens) (P08631 2-526 limits assumed): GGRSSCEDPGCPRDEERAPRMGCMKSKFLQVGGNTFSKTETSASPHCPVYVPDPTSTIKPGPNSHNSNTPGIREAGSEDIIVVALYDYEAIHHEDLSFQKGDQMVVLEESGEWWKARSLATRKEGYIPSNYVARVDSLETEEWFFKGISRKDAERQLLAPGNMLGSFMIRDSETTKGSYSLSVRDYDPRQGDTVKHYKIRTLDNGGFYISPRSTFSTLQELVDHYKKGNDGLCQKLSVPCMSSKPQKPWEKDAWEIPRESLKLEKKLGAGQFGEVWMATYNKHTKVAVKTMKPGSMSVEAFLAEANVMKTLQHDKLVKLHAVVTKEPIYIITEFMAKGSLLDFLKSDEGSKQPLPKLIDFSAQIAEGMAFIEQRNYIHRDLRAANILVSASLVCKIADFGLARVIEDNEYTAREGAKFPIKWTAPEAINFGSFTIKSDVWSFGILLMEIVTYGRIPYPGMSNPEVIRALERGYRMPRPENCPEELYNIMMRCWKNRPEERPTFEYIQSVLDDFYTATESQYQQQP

[5] = molecular target: Tyrosine-protein kinase HCK (Homo sapiens) (UniProt P08631); conditions: at 10 µM
[6] = molecular target: Tyrosine-protein kinase HCK (Homo sapiens) (UniProt P08631); conditions: at 1 µM; remark: listed apart in the source
[7] = molecular target: Tyrosine-protein kinase HCK (Homo sapiens) (UniProt P08631); conditions: at 10 µM; remark: listed apart in the source
[8] = molecular target: Insulin-like growth factor 1 receptor (Homo sapiens) (UniProt P08069); conditions: at 1 µM
Sequence of Insulin-like growth factor 1 receptor (Homo sapiens) (P08069 31-736 limits assumed): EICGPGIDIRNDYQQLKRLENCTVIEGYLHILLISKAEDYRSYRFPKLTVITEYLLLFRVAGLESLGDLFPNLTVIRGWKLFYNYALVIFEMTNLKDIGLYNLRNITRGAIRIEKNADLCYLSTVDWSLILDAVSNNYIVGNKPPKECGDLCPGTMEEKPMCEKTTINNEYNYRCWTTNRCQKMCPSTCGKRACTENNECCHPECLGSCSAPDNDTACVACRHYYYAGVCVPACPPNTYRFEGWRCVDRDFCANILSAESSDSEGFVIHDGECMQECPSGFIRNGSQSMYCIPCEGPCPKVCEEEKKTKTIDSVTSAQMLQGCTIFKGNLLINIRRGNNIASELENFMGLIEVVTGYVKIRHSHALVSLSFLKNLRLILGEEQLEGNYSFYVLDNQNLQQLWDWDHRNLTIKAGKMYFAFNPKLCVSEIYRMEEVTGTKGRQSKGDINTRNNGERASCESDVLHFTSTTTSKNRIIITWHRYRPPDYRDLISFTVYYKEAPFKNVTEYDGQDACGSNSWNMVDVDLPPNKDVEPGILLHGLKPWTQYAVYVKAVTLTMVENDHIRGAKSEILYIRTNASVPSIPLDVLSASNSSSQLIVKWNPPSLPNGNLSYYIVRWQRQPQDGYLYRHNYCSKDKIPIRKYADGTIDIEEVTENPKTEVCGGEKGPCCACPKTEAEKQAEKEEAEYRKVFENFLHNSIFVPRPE
Sequence of Insulin-like growth factor 1 receptor (Homo sapiens) (P08069 741-1367 limits assumed): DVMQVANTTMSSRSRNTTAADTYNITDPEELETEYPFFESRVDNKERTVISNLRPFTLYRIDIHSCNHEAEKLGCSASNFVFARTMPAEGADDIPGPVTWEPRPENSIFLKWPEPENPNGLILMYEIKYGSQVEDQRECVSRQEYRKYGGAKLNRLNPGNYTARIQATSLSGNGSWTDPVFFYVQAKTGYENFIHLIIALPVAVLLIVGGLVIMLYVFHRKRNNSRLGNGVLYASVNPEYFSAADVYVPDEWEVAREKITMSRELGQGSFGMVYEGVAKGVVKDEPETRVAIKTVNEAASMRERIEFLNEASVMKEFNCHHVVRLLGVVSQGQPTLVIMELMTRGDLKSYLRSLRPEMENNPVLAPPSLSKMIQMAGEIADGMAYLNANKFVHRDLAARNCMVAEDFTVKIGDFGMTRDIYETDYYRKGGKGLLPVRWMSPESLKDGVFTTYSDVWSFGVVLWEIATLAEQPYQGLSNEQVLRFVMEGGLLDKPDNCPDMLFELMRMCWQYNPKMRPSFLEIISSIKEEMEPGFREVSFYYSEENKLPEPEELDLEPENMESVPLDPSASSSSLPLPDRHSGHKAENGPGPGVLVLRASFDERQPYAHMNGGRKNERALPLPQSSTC

[9] = molecular target: Insulin-like growth factor 1 receptor (Homo sapiens) (UniProt P08069); conditions: at 10 µM
[10] = molecular target: T2, Protein kinase C zeta type (Homo sapiens) (UniProt Q05513); conditions: at 10 µM
T2 sequence (whole entry): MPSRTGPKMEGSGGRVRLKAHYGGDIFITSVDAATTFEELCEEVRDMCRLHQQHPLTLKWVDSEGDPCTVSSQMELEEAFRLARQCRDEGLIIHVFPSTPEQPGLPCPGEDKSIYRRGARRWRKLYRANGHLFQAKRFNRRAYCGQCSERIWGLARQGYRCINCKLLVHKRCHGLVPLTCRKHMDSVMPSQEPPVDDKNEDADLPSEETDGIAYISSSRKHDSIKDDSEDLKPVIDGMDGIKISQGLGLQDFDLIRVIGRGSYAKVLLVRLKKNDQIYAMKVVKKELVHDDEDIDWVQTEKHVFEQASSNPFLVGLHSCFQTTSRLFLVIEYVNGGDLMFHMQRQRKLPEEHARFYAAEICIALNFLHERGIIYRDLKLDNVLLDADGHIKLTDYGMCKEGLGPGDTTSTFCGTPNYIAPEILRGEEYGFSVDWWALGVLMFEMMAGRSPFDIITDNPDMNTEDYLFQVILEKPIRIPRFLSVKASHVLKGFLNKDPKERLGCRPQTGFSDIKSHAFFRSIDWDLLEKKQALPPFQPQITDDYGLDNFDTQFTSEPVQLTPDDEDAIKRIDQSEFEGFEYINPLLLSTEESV

[11] = molecular target: Protein kinase C eta type (Homo sapiens) (UniProt P24723); conditions: at 1 µM
Sequence of Protein kinase C eta type (Homo sapiens) (P24723 whole entry): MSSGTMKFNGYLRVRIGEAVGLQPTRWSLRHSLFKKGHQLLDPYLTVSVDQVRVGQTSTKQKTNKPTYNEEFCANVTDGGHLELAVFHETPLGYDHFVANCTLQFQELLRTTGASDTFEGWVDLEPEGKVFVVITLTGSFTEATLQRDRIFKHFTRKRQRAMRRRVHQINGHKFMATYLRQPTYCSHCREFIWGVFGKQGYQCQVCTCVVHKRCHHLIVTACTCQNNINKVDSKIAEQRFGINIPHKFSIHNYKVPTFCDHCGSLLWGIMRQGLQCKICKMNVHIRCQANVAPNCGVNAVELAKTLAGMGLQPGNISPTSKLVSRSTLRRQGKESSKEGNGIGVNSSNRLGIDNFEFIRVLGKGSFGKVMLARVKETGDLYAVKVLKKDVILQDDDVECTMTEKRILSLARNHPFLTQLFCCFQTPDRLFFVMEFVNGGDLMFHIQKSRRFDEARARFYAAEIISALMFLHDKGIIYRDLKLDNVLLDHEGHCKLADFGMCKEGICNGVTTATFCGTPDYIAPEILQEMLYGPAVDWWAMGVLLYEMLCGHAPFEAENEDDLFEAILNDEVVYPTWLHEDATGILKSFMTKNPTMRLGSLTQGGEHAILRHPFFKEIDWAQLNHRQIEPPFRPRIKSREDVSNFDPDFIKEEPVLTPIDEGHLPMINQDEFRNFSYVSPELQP

[12] = molecular target: Protein kinase C eta type (Homo sapiens) (UniProt P24723); conditions: at 10 µM
[13] = molecular target: Protein kinase C theta type (Homo sapiens) (UniProt Q04759); conditions: at 1 µM
Sequence of Protein kinase C theta type (Homo sapiens) (Q04759 whole entry, looked up): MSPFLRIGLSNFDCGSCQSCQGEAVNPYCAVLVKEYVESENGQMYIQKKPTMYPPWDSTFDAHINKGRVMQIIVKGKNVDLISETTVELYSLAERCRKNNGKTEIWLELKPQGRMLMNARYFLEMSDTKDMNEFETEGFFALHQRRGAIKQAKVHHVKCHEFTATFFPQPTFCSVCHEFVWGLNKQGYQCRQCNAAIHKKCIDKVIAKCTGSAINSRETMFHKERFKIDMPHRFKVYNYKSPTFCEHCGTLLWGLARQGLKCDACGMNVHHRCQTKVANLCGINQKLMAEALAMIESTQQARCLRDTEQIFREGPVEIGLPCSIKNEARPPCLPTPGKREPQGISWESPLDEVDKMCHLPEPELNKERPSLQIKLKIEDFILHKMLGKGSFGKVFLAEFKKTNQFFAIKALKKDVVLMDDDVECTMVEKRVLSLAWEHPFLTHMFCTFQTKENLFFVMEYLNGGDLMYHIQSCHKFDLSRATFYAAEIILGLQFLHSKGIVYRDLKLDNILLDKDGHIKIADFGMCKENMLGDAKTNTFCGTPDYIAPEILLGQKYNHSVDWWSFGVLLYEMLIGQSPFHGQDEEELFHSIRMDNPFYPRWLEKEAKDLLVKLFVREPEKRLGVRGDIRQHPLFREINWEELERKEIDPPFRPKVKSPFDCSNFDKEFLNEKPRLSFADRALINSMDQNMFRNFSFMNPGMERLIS

[14] = molecular target: Protein kinase C theta type (Homo sapiens) (UniProt Q04759); conditions: at 10 µM
[15] = molecular target: T3, Protein kinase C iota type (Homo sapiens) (UniProt P41743); conditions: at 1 µM
T3 sequence (whole entry): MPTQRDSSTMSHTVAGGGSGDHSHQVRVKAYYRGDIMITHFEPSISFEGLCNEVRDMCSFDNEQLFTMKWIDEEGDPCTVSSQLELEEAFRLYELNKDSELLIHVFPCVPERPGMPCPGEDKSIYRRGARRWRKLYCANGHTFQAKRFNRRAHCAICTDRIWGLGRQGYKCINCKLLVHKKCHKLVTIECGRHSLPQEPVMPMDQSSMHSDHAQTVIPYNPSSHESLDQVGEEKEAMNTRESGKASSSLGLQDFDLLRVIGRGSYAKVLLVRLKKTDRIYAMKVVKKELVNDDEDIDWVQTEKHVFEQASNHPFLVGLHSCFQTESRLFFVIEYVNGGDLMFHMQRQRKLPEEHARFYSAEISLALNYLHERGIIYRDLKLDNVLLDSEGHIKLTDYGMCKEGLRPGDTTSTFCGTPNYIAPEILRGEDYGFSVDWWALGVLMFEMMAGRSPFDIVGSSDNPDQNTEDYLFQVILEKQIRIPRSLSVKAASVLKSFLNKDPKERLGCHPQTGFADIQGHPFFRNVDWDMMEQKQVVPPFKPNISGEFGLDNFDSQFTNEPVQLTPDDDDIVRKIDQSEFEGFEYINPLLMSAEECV

[16] = molecular target: T3, Protein kinase C iota type (Homo sapiens); conditions: at 10 µM
[17] = molecular target: T4, Serine/threonine-protein kinase D1 (Homo sapiens) (UniProt Q15139); conditions: at 1 µM
T4 sequence (whole entry): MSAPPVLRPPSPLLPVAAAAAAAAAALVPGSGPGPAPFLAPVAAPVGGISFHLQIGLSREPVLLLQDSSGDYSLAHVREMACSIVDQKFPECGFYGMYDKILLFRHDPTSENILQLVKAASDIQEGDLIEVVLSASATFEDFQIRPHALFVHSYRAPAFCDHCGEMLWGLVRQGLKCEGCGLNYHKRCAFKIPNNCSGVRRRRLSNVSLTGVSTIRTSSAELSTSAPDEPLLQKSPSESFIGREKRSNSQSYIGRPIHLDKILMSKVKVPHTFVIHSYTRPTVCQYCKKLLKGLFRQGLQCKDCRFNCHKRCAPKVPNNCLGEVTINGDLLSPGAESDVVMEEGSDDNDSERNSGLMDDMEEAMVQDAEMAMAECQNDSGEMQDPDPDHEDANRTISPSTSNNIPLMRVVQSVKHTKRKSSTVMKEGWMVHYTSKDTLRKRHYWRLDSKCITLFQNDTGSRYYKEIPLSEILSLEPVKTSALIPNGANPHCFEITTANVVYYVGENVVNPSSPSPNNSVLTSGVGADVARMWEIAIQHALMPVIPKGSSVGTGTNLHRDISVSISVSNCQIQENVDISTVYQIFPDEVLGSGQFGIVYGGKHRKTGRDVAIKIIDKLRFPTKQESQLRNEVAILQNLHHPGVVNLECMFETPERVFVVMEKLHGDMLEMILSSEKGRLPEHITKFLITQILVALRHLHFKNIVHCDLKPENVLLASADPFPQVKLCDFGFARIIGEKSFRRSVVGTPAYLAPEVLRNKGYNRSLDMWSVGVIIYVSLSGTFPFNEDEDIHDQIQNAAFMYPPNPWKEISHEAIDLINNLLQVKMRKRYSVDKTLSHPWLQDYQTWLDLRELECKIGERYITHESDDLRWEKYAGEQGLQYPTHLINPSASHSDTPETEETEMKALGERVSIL

[18] = molecular target: T4, Serine/threonine-protein kinase D1 (Homo sapiens); conditions: at 10 µM
[19] = molecular target: T5, Serine/threonine-protein kinase D2 (Homo sapiens) (UniProt Q9BZL6); conditions: at 1 µM
T5 sequence (whole entry): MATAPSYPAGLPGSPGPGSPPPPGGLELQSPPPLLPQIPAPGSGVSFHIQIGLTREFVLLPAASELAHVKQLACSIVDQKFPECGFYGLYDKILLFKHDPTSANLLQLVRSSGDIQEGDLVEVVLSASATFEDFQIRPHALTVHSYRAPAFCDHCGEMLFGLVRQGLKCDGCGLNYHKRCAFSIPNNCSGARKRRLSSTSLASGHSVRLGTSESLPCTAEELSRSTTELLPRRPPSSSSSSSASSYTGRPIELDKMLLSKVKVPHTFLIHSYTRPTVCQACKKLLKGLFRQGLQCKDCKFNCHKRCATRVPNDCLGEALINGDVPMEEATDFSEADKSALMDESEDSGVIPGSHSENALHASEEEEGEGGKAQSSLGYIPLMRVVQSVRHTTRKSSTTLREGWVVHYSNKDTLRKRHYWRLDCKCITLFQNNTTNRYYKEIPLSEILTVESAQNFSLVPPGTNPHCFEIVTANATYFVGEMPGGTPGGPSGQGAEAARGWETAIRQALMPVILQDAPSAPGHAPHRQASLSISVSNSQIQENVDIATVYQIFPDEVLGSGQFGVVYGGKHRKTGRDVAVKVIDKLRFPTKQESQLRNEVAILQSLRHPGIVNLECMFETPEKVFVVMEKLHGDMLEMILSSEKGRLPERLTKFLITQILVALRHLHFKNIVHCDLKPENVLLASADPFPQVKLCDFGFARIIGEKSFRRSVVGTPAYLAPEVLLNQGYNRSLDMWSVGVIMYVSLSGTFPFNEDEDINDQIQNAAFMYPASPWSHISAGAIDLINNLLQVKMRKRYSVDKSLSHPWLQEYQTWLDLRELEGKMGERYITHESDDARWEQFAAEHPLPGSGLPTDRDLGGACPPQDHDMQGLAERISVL

[20] = molecular target: T5, Serine/threonine-protein kinase D2 (Homo sapiens); conditions: at 10 µM

Sequence of Homeodomain-interacting protein kinase 3 (Homo sapiens) (Q9H422 whole entry, looked up): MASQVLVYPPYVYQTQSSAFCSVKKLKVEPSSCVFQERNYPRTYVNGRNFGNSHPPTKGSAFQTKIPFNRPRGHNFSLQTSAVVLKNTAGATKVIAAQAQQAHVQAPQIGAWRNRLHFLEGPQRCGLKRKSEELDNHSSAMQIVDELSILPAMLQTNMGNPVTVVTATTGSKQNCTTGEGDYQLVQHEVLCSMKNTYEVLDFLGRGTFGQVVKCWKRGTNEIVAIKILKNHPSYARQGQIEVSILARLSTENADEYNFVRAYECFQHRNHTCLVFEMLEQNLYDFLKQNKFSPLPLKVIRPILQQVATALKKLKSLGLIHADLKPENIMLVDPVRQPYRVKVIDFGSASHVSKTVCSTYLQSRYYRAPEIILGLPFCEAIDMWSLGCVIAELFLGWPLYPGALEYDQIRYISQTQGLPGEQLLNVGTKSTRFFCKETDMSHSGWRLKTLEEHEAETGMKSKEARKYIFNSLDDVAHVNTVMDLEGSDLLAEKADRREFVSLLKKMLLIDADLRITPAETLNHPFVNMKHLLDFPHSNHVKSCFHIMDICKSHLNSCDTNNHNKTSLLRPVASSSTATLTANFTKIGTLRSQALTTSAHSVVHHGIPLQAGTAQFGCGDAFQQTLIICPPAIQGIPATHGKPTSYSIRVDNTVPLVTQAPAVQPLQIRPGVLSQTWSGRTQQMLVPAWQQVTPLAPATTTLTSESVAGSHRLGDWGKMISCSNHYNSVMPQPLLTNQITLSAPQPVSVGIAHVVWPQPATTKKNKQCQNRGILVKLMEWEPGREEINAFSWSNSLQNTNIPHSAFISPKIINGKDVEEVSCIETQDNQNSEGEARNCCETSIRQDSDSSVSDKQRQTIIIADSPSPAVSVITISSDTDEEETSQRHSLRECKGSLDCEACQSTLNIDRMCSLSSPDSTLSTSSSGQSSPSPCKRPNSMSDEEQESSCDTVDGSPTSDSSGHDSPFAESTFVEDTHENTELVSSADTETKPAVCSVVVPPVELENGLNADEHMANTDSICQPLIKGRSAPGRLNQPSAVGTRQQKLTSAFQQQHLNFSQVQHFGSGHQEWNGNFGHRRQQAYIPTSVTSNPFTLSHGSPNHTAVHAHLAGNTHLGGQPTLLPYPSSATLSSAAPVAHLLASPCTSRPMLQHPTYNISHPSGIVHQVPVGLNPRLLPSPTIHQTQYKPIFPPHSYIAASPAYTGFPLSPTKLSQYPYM

SMILES | residual activity [1] [%] | residual activity [2] [%] | residual activity [3] [%] | residual activity [4] [%] | residual activity [5] [%] | residual activity [6] [%] | residual activity [7] [%] | residual activity [8] [%] | residual activity [9] [%] | residual activity [10] [%] | residual activity [11] [%] | residual activity [12] [%] | residual activity [13] [%] | residual activity [14] [%] | residual activity [15] | residual activity [16] [%] | residual activity [17] [%] | residual activity [18] [%] | residual activity [19] [%] | residual activity [20] [%]
Cn1cc(/C=C2\C(=O)Nc3ccc(S(N)(=O)=O)cc32)c2ccccc21 | 32 | 101 | 50 | 26 | 5 | 56 | 47 | 118 | 114 | 109 | 96 | 98 | 84 | 49 | 110% (inactive) | 87 | 84 | 59 | 103 | 103
Cn1nc2c3c(cccc31)C(=O)c1ccccc1-2 | 90 | 41 | 2 | 72 | 53 | 96 | 92 | 111 | 106 | 106 | 88 | 89 | 97 | 86 | 105% (inactive) | 105 | 61 | 54 | 108 | 92
NC(=O)c1ccc2[nH]c(-c3ccc(Oc4ccc(Cl)cc4)cc3)nc2c1 | 98 | 89 | 96 | 72 | 60 | 96 | 89 | 140 | 98 | 100 | 86 | 80 | 85 | 105 | 107% (inactive) | 96 | 109 | 79 | 99 | 84
Cc1ccc(NC2=CC(=O)c3sc(C)nc3C2=O)cc1 | 97 | 105 | 116 | 85 | 74 | 103 | 99 | 75 | 116 | 102 | 83 | 86 | 88 | 87 | 106% (inactive) | 103 | 76 | 73 | 105 | 85
COc1cc2ncnc(Nc3ccc(O)c(Br)c3)c2cc1OC | 92 | 65 | 24 | 32 | 4 | 29 | 7 | 71 | 73 | 95 | 94 | 69 | 83 | 81 | 88% (inactive) | 106 | 47 | 16 | 93 | 79
O=C(O)c1ccc2c3c1cccc3c(=O)n1c3ccccc3nc21 | 48 | 91 | 92 | 102 | 81 | 104 | 95 | 68 | 74 | 95 | 76 | 84 | 109 | 107 | 105% (inactive) | 92 | 110 | 57 | 101 | 84
O=Nc1c(-c2c(O)[nH]c3ccccc23)[nH]c2ccccc12 | 19 | 26 | 19 | 15 | 5 | 8 | 1 | 37 | 26 | 98 | 91 | 83 | 81 | 55 | 96% (inactive) | 105 | 113 | 65 | 109 | 98
CN(C)c1ccc(/C=C2\C(=O)Nc3ccccc32)cc1 | 94 | 83 | 46 | 76 | 32 | 102 | 77 | 146 | 139 | 101 | 102 | 93 | 117 | 85 | 92% (inactive) | 78 | 96 | 81 | 103 | 114
Cn1cnc2cc3c(Nc4cccc(Br)c4)ncnc3cc21 | 95 | 108 | 59 | 52 | 21 | 51 | 25 | 145 | 103 | 101 | 93 | 91 | 99 | 100 | 103% (inactive) | 76 | 94 | 82 | 97 | 116
COc1ccc(C(=O)Nc2sc3c(c2C(N)=O)CCCC3)cc1OC | 97 | 109 | 93 | 66 | 70 | 95 | 94 | 115 | 74 | 109 | 98 | 77 | 89 | 84 | 89% (inactive) | 107 | 89 | 96 | 103 | 108
O=C1NC(=O)/C(=C/c2ccc3c(c2)OC(F)(F)O3)S1 | 88 | 78 | 67 | 60 | 46 | 115 | 94 | 98 | 130 | 111 | 120 | 89 | 109 | 100 | 90% (inactive) | 80 | 105 | 77 | 107 | 99
N#C/C(=C(\N)Sc1ccc(N)cc1)c1ccccc1C(F)(F)F | 86 | 108 | 116 | 67 | 41 | 99 | 108 | 99 | 123 | 105 | 76 | 83 | 84 | 77 | 106% (inactive) | 108 | 82 | 68 | 109 | 100

Reference: ChEMBL document CHEMBL2218924, “A broad activity screen in support of a chemogenomic map for kinase signalling research and drug discovery” (Biochem J, 2013)
